# According to article PMC7862700, “An all-to-all approach to the identification of sequence-specific readers for epigenetic DNA modifications on cytosine”:
# How the values were obtained:
# Assay in all cases: DAPPL (digital affinity profiling via proximity ligation, sequencing); 10 mM Tris-HCl pH 7.5, 50 mM NaCl, 1 mM DTT, 4% glycerol, room temperature, 30 min; GST-TFs on glutathione beads, 16-mer random dsDNA library, 0.1% formaldehyde crosslink after washing; high values mean tight binding
# FEV = target: T1, FEV (Homo sapiens, UniProt Q99581 1-238); conditions: protein: recombinant; tags: N-terminal GST; dsDNA, one strand shown
# T1 sequence: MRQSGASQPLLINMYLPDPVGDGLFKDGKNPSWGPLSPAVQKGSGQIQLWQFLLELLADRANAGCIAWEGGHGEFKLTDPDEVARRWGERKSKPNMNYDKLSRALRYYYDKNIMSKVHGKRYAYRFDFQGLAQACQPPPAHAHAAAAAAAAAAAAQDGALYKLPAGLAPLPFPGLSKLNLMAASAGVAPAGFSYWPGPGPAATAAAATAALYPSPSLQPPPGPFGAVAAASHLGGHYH
# Outline: (§1)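 After expression in yeast as GST fusions, human transcription factors were bound to glutathione beads, DNA-barcoded and mixed with a tag-only sample. The pools were incubated with 200 nmole of a 16-mer random double-stranded DNA library in Tris/NaCl/DTT/glycerol buffer (30 min, room temperature), washed and crosslinked with 0.1% formaldehyde. Proximity ligation with BsaI/T4 ligase ran for 1 h at 37 °C, before PCR amplification and sequencing on an Illumina NextSeq500. Binding signal is a hexamer's read frequency for a factor divided by its frequency for the tag-only sample.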
# ETV5 = ETV5 (Homo sapiens, UniProt P41161 1-510); conditions: protein: recombinant; tags: N-terminal GST; dsDNA, one strand shown
# ETV5, sequence (P41161 whole entry): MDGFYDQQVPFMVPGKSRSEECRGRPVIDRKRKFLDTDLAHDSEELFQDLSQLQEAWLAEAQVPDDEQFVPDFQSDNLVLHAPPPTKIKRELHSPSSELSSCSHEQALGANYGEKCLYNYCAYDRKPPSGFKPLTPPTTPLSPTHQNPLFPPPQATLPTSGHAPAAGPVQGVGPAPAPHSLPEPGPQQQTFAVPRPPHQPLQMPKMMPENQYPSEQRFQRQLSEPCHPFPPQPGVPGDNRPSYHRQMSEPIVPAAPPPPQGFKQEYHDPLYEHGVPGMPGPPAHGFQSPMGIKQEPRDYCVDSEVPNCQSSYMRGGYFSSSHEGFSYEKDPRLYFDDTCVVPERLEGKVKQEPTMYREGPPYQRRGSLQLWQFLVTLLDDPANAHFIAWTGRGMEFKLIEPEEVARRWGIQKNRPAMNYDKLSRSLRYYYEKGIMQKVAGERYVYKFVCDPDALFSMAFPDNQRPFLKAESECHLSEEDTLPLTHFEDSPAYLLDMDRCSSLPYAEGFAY
# Outline: as §1
# HSF1 = HSF1 (Homo sapiens, UniProt Q00613 1-529); conditions: protein: recombinant; tags: N-terminal GST; chain copies: 3; dsDNA, one strand shown
# HSF1, sequence (Q00613 whole entry): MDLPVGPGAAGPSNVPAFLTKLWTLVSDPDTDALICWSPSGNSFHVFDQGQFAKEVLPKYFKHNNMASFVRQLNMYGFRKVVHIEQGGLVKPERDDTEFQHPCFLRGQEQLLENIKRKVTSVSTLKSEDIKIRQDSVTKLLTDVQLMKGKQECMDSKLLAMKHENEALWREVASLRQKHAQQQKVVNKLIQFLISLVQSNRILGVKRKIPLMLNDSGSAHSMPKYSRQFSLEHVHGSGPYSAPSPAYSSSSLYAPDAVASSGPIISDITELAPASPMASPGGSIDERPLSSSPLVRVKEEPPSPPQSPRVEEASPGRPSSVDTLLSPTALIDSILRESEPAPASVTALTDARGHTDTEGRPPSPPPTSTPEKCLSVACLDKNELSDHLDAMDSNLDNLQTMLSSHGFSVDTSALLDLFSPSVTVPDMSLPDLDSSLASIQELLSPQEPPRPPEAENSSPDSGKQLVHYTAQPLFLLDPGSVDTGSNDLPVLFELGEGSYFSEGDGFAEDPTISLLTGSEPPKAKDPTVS
# Outline: as §1
# SPIC = target: T2, SPIC (Homo sapiens, UniProt Q8N5J4 1-248); conditions: protein: recombinant; tags: N-terminal GST; dsDNA, one strand shown
# T2 sequence: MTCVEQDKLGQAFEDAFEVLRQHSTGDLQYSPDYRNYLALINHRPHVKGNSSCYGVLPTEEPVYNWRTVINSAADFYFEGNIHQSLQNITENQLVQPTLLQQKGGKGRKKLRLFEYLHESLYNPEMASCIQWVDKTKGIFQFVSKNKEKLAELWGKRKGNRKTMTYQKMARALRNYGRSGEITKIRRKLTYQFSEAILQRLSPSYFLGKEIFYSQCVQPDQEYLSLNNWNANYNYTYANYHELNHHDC
# Outline: as §1
# ELF4 = ELF4 (Homo sapiens, UniProt Q99607 1-663); conditions: protein: recombinant; tags: N-terminal GST; dsDNA, one strand shown
# ELF4, sequence (Q99607 whole entry): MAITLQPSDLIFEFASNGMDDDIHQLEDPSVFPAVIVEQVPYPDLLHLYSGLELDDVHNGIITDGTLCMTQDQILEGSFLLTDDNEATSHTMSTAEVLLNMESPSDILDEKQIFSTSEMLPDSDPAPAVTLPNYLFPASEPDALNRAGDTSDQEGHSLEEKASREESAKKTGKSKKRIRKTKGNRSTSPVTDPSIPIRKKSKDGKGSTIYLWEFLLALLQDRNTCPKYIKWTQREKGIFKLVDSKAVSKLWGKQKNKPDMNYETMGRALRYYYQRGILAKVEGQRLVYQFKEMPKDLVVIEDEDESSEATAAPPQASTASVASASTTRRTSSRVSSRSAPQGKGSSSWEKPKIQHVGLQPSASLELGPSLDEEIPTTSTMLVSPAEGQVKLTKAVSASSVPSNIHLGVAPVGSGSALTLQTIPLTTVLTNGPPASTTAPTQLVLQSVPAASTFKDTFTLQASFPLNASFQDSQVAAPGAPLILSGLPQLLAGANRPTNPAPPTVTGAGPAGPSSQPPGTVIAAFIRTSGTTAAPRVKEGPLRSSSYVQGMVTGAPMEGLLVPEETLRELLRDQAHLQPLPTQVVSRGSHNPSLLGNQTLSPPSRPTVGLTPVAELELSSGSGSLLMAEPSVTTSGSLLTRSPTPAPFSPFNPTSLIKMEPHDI
# Outline: as §1
# ELK4 = target: T3, ELK4 (Homo sapiens, UniProt P28324-2 1-405); conditions: protein: recombinant; tags: N-terminal GST; dsDNA, one strand shown
# T3 sequence: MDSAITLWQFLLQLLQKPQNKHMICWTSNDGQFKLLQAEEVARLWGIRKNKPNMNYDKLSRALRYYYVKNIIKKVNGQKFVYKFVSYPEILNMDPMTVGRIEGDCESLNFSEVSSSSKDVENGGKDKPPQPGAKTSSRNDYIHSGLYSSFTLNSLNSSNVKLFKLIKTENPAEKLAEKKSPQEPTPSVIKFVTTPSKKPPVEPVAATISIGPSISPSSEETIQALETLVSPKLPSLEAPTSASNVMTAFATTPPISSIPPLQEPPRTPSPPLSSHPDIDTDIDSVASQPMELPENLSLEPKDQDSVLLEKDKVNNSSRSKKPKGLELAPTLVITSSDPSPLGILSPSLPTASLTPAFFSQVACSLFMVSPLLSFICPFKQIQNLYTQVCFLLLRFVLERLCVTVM
# Outline: as §1
# ETV2 = target: T4, ETV2 (Homo sapiens, UniProt O00321 1-342); conditions: protein: recombinant; tags: N-terminal GST; dsDNA, one strand shown
# T4 sequence: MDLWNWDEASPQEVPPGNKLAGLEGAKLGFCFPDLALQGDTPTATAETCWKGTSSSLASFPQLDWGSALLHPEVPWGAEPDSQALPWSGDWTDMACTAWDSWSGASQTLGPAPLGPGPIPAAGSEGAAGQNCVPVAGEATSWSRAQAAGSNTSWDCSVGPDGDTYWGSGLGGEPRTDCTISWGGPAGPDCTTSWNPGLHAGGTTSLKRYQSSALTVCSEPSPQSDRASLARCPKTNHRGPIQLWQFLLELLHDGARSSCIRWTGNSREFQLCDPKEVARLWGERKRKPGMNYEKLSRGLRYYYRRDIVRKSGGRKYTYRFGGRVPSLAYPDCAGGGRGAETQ
# Outline: as §1
# ELF3 = target: T5, ELF3 (Homo sapiens, UniProt P78545 1-371); conditions: protein: recombinant; tags: N-terminal GST; dsDNA, one strand shown
# T5 sequence: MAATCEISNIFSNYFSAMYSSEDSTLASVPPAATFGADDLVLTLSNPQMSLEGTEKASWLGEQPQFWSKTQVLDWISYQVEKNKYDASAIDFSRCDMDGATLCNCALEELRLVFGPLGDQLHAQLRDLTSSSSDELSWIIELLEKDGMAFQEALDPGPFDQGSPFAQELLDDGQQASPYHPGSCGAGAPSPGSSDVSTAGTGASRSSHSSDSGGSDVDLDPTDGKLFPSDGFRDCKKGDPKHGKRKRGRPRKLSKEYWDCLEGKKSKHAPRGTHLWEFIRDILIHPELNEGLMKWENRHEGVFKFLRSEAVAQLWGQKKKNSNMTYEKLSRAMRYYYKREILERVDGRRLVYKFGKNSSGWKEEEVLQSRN
# Outline: as §1
# CRX = CRX (Homo sapiens, UniProt O43186 1-299); conditions: protein: recombinant; tags: N-terminal GST; dsDNA, one strand shown
# CRX, sequence (O43186 whole entry): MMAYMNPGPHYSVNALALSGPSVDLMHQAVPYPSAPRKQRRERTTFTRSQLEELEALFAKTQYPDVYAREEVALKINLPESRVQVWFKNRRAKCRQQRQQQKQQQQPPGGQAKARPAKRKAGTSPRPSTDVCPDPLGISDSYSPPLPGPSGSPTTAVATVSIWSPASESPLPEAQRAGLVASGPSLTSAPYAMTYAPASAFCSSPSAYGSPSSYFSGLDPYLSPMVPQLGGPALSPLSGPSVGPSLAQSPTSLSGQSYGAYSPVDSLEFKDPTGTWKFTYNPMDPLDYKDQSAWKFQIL
# Outline: as §1
# ETV1 = ETV1 (Homo sapiens, UniProt P50549 1-477); conditions: protein: recombinant; tags: N-terminal GST; dsDNA, one strand shown
# ETV1, sequence (P50549 whole entry): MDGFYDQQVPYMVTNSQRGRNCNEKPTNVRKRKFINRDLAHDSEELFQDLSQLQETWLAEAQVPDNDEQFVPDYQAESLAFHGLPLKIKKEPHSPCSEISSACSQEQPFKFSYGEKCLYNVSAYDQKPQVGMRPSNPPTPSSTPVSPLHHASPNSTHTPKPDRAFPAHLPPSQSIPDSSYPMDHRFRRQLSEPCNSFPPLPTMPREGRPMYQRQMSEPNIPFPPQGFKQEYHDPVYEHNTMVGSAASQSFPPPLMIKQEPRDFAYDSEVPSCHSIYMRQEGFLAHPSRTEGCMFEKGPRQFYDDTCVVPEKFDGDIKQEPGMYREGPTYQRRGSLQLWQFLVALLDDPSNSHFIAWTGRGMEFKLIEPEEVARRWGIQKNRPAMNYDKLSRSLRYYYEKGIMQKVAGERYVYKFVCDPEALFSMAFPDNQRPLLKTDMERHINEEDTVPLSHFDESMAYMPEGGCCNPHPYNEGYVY
# Outline: as §1
# ERF = target: T6, ERF (Homo sapiens, UniProt P50548 1-548); conditions: protein: recombinant; tags: N-terminal GST; dsDNA, one strand shown
# T6 sequence: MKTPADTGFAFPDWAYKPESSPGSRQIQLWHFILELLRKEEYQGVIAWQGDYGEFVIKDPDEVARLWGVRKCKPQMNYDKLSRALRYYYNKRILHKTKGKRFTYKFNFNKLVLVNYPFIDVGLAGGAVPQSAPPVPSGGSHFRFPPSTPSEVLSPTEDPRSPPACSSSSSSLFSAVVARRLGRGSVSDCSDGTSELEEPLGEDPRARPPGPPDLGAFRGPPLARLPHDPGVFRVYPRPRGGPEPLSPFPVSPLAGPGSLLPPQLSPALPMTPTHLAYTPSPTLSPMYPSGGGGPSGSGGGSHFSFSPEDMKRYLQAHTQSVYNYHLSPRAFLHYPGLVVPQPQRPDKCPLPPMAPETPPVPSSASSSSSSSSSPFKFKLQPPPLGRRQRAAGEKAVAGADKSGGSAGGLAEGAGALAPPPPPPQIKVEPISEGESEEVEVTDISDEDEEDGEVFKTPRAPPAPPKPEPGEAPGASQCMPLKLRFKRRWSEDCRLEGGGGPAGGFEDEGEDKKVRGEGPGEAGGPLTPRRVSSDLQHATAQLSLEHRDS
# Outline: as §1
# ETV3L = target: T7, ETV3L (Homo sapiens, UniProt Q6ZN32 1-361); conditions: protein: recombinant; tags: N-terminal GST; dsDNA, one strand shown
# T7 sequence: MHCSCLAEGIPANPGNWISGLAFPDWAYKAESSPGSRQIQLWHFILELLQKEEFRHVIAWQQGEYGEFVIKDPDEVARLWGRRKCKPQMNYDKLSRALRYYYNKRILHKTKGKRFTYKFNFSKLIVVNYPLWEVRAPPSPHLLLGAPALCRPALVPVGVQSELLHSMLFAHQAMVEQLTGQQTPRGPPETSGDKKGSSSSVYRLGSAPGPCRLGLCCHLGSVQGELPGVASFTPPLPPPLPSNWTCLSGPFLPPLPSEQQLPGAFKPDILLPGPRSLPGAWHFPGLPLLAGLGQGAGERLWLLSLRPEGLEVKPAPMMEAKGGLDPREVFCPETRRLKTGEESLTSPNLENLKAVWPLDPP
# Outline: as §1
# ETS2 = target: T8, ETS2 (Homo sapiens, UniProt P15036 1-469); conditions: protein: recombinant; tags: N-terminal GST; dsDNA, one strand shown
# T8 sequence: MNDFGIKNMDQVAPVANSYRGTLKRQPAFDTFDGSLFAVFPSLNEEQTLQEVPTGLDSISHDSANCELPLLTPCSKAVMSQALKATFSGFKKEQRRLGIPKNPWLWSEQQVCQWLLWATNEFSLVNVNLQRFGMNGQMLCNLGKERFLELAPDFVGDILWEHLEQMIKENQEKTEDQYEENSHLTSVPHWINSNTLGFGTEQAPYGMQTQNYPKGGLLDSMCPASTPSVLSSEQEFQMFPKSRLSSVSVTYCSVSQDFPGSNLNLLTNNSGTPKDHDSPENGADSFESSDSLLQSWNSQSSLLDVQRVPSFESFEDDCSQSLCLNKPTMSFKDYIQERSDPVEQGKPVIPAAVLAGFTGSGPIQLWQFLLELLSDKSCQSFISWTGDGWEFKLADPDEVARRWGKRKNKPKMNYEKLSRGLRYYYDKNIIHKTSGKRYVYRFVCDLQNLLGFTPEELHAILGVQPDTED
# Outline: as §1
# SPDEF = target: T9, SPDEF (Homo sapiens, UniProt O95238 1-335); conditions: protein: recombinant; tags: N-terminal GST; dsDNA, one strand shown
# T9 sequence: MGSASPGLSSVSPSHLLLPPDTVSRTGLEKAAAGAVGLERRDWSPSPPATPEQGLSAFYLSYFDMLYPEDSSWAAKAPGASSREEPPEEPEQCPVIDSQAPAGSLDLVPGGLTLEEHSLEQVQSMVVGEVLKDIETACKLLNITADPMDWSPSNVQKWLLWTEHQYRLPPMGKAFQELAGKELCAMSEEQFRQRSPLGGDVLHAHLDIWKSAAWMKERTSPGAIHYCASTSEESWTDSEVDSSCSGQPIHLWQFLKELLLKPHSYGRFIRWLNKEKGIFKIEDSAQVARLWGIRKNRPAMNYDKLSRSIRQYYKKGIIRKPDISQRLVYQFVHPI
# Outline: as §1
# ETV7 = target: T10, ETV7 (Homo sapiens, UniProt Q9Y603 1-341); conditions: protein: recombinant; tags: N-terminal GST; dsDNA, one strand shown
# T10 sequence: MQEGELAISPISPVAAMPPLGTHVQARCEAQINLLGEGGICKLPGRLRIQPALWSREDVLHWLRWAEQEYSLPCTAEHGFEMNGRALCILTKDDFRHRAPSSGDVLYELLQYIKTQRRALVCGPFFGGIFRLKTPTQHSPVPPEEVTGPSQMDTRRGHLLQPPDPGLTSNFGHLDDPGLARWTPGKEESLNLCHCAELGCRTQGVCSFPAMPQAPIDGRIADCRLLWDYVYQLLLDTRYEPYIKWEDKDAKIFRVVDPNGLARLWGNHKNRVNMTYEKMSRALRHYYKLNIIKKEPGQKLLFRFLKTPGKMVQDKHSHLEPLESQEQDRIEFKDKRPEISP
# Outline: as §1
# ELF5 = target: T11, ELF5 (Homo sapiens, UniProt Q9UKW6-2 1-255); conditions: protein: recombinant; tags: N-terminal GST; dsDNA, one strand shown
# T11 sequence: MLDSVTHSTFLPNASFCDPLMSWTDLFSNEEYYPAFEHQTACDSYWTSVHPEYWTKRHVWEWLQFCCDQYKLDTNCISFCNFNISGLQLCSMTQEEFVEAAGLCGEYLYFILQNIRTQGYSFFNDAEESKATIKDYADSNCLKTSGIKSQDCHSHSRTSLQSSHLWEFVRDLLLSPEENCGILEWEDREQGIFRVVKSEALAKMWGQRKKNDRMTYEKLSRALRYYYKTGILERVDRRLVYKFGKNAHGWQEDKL
# Outline: as §1
# ETV3 = target: T12, ETV3 (Homo sapiens, UniProt P41162-2 1-143); conditions: protein: recombinant; tags: N-terminal GST; dsDNA, one strand shown
# T12 sequence: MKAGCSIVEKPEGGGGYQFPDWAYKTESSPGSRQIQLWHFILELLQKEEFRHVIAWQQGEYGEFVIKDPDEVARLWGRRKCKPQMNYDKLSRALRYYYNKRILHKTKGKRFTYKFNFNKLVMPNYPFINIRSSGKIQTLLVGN
# Outline: as §1
# ETV6 = ETV6 (Homo sapiens, UniProt P41212 1-452); conditions: protein: recombinant; tags: N-terminal GST; dsDNA, one strand shown
# ETV6, sequence (P41212 whole entry): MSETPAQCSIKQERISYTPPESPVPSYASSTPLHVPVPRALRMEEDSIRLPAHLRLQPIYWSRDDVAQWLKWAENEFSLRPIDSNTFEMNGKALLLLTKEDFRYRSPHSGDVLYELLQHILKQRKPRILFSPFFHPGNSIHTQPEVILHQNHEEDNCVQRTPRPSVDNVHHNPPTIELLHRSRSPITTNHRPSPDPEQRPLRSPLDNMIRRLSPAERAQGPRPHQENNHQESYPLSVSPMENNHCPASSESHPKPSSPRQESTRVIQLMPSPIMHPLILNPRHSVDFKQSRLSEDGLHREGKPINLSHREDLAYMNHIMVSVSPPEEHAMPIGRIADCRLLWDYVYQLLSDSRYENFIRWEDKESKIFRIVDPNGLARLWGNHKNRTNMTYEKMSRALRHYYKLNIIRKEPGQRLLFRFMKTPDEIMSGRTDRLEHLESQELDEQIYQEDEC
# Outline: as §1
sequence,measurement,setting,value
GATTTT,binding signal,FEV,"1.09 fold enrichment (6-mer frequency, TF over GST control)"
same,binding signal,ETV5,"1.1 fold enrichment (6-mer frequency, TF over GST control)"
same,binding signal,HSF1,"1.45 fold enrichment (6-mer frequency, TF over GST control)"
same,binding signal,SPIC,"1.14 fold enrichment (6-mer frequency, TF over GST control)"
same,binding signal,ELF4,"1.15 fold enrichment (6-mer frequency, TF over GST control)"
same,binding signal,ELK4,"1.24 fold enrichment (6-mer frequency, TF over GST control)"
same,binding signal,ETV2,"1.12 fold enrichment (6-mer frequency, TF over GST control)"
same,binding signal,ELF3,"1.14 fold enrichment (6-mer frequency, TF over GST control)"
same,binding signal,CRX,"1.72 fold enrichment (6-mer frequency, TF over GST control)"
same,binding signal,ETV1,"1.17 fold enrichment (6-mer frequency, TF over GST control)"
same,binding signal,ERF,"1.16 fold enrichment (6-mer frequency, TF over GST control)"
same,binding signal,ETV3L,"1.24 fold enrichment (6-mer frequency, TF over GST control)"
same,binding signal,ETS2,"1.17 fold enrichment (6-mer frequency, TF over GST control)"
same,binding signal,SPDEF,"1.14 fold enrichment (6-mer frequency, TF over GST control)"
same,binding signal,ETV7,"1.13 fold enrichment (6-mer frequency, TF over GST control)"
same,binding signal,ELF5,"1.13 fold enrichment (6-mer frequency, TF over GST control)"
same,binding signal,ETV3,"1.08 fold enrichment (6-mer frequency, TF over GST control)"
same,binding signal,ETV6,"1.11 fold enrichment (6-mer frequency, TF over GST control)"
